Experimental data reported in PubChem BioAssay (NCI).
The panel holds about 79,000 compounds, 15% with a hit somewhere; the sample as a whole holds those more often. Values without a mark were called inactive. Activity calls are given as the source filed them. Rule as the data show it: active = growth inhibition above about 70%; inactive = the rest. Where a SMILES comes first, the peptide text is derived from it. [ ]: non-standard residue; d: D form. The star is where a group is joined. ξ: configuration not given here. ξAsp(βξ-Me) = CC(C(=O)O)C(N)C(=O)O; X11 = CC(N*)C1NC(=O)C2CCCCN2C1=O; ξAbu(3ξ-NH2) = CC(N)C(N)C(=O)O; X10 = CCC(C)CCC/C=C/CC(=O)*

Columns and labels:
[1] = NCI Yeast Anticancer Drug Screen. Data for the rad50 strain (AID 155);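 also: 0% = growth of vehicle-only cultures of the same strain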; details: S. cerevisiae rad50 strain growth inhibition; at 50.0 µM; hits give high values
Summary of the method: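 Relative growth inhibition (compound vs vehicle) was measured in yeast with a defined repair-gene alteration.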

[2] = NCI Yeast Anticancer Drug Screen. Data for the mec2-1 strain (AID 157); details: S. cerevisiae mec2-1 strain, at 50.0 µM, hits give high values
Summary of the method: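 Mutant yeast (mec2-1) grown with compound; growth inhibition relative to vehicle control reported.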

[3] = NCI Yeast Anticancer Drug Screen. Data for the sgs1 mgt1 strain (AID 161);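 also: 0% = growth of cultures given vehicle only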; details: S. cerevisiae sgs1 mgt1 strain, at 50.0 µM, hits give high values
Summary of the method: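 This yeast growth screen uses a strain with defined DNA-repair lesions; compound-treated growth is compared with vehicle-treated growth.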

[4] = NCI Yeast Anticancer Drug Screen. Data for the cln2 rad14 strain (AID 165);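 also: 0% = growth equal to vehicle treated cultures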; details: S. cerevisiae cln2 rad14 strain, at 50.0 µM, hits give high values
Summary of the method: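 Readout is yeast growth inhibition versus vehicle-treated controls, using a strain with cln2 and rad14 alterations exposed to compound.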

[5] = NCI Yeast Anticancer Drug Screen. Data for the bub3 strain (AID 167); details: S. cerevisiae bub3 mutant strain, at 50.0 µM, hits give high values
Summary of the method: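 Screening used yeast with an engineered genetic alteration affecting cell cycle control. Compound-exposed cultures were compared with vehicle cultures, and reduced growth was taken as inhibition.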

[6] = NCI Yeast Anticancer Drug Screen. Data for the mlh1 rad18 strain (AID 175); details: S. cerevisiae mlh1 rad18 strain growth inhibition; at 50.0 µM; hits give high values
Summary of the method: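 Genetically defined yeast (DNA repair-deficient) exposed to compounds; growth inhibition determined relative to vehicle.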

Row | SMILES | growth inhibition [1] | growth inhibition [2] | growth inhibition [3] | growth inhibition [4] | growth inhibition [5] | growth inhibition [6]
1 | C=CN1C(=O)NC2(CCCCC2)C1=O | -33.8% | -40% | -40.4% | 7.55% | -10.3% | -25.6%
2 | Cc1cc(NS(=O)(=O)c2ccc(NC(=O)c3ccc(Cl)c4c(Nc5ccc(S(=O)(=O)N=C(N)N)cc5)c5ccccc5nc34)cc2)no1 | 29.9% | 42.1% | 31.6% | 34.5% | 26.4% | 53.5%
3 | CCC(CC)=C(c1ccc(C)cc1)c1ccc(C)cc1 | -25.2% | -12.7% | -1.9% | -52.8% | 4.7% | -12.4%
4 | CC(C)(O)C(Br)(Br)Br | 0.2% | 3.7% | -22.4% | -33% | -21.9% | 32.1%
5 | Nc1nc2ccccc2[nH]1 | 2.2% | -0.3% | -17.7% | 0.8% | -11.8% | 6.95%
6 | O=C1C=C2CCCCCCCC(C1)C2 (stereo not given) | 11.8% | 1.1% | 2.25% | -1.75% | -1.15% | 3.2%
7 | CCCCCC(=O)N1CCCCC1CC (stereo not given) | -8.55% | 7.15% | -19.6% | -10.1% | -25.6% | -28.1%
8 | NC1CCCCC1NCCNC1CCCCC1N (stereo not given) | -3.15% | 9.35% | 16.4% | -12.9% | 42.4% | 10.8%
9 | COc1ccc2c(c1)c1cc(OC)ccc1n2CCCCOc1ccc(-c2c3ccccc3c(-c3ccc(OCCCCn4c5ccc(OC)cc5c5cc(OC)ccc54)cc3)c3ccccc23)cc1 | 29.1% | 1.85% | -1.1% | 23.9% | 7.9% | 29.6%
10 | CC1=C(C#N)C(=N)OC1(C)C1CC(=O)C=CC1=O (stereo not given) | -11.5% | 27.4% | 7.9% | 20.5% | 4.55% | 4.6%
11 | CCCc1c(O)cccc1O | 13.8% | 6.55% | 16.9% | 0.9% | -5.55% | 11%
12 | COc1ccc(-c2cc(-c3ccncc3)[nH]c2-c2nccc3ccccc23)cc1 | 94.2% (active) | 82.7% (active) | 97.3% (active) | 79.5% (active) | 73.7% (active) | 85% (active)
13 | CNC(=O)OCc1c(COC(=O)NC)c(-c2ccsc2)n2c1CCC2 | 17.5% | 13.6% | 37.1% | -5.6% | -22.4% | 8.25%
14 | C=CCCCCCCCCC(=O)OCC(C)C | 11.3% | 22.4% | 15.9% | -27.2% | -24.1% | 17.4%
15 | C/C=C(/C)C(=O)OC12CC(C)C3(O)C(C=C(CO)C[C@]4(O)C(=O)C(C)=CC34)C1C2(C)C (stereo not given in full) | 16.2% | 1.3% | -12.6% | -0.45% | 7.5% | 1.35%
16 | C[C@H](CCC(=O)O)[C@H]1CC[C@H]2[C@@H]3CC[C@@H]4C[C@H](O)CC[C@]4(C)[C@H]3CC[C@]12C | 40% | 31.4% | 10% | 0.75% | 25.8% | 23.6%
17 | Cn1c([N+](=O)[O-])cnc1COc1ccc(NC(=O)CN2CCOCC2)cc1 | 27% | 1.05% | 19.9% | 33.2% | 10.3% | 18.2%
18 | C[N+](C)(C)CC(=O)NC(=O)N/N=C\C(CC#N)CN(Cc1ccccc1)Cc1ccccc1 (stereo not given) | 23.5% | 13.7% | 19.1% | 10.6% | 2.35% | 12.2%
19 | CCOC(=O)/C(C)=C(/C)Nc1ccccc1 | 1.45% | 3.8% | -1.25% | -28.9% | -10.1% | 2.7%
20 | Oc1ccc2cccc(O)c2c1 | -17.6% | -33.6% | 37.5% | 19.9% | 12% | 3.9%

Row | SMILES | growth inhibition [1] | growth inhibition [2] | growth inhibition [3] | growth inhibition [4] | growth inhibition [5] | growth inhibition [6]
21 | Cc1c2cnccc2c(C)c2c1c1ccccc1n2CCNCc1ccccc1 | 98.2% (active) | 50.4% | 92.7% (active) | -7.75% | 1.15% | 66.7%
22 | Cc1cc(C(F)(F)F)nc2nc3ccccc3n12 | 6.55% | -18.9% | -0.15% | -3.7% | -29.7% | 6.2%
23 | O=c1[nH]c2cc(Cl)c([N+](=O)[O-])cc2c2ccc(Cl)cc12 | 3.15% | -7.7% | -1.6% | -10.7% | 3.1% | 8.05%
24 | O=C(CCCn1cnc([N+](=O)[O-])n1)NCCn1ccnc1[N+](=O)[O-] | -3.1% | -7.3% | -10.3% | -5.1% | -13.6% | -26.3%
25 | CC(=O)OC/C=C(\C)CCC=C(C)C | -21.6% | -23.4% | -12.2% | -6.65% | -0.55% | -5.15%
26 | CC(=O)Oc1cccc2c1C(=O)c1ccccc1C2=O | 30% | 5.3% | 22.4% | -4.2% | 11.3% | -10%
27 | NC(=O)CC1(C(=O)O)c2ccccc2-c2ccccc21 | 17.1% | -14.2% | 2.65% | -7.55% | 14.6% | -3.95%
28 | CCC(=O)Nc1cc([N+](=O)[O-])cc([N+](=O)[O-])c1 | 8.1% | -7.3% | -13.3% | -32.5% | -36.9% | -23.6%
29 | NC(=O)c1ccc(Cl)cc1 | 33% | 14.2% | 15.5% | 14.4% | -0.6% | 2%
30 | CC(C)NC(=O)CS(=O)(=O)c1ccc(N)cc1 | -2.3% | -11.8% | 2.1% | -0.3% | 30% | 7.7%
31 | C/C=C\COC(=O)C(C)OC(=O)OCC (stereo not given) | 14.2% | 11.8% | 4.85% | 5.75% | -0.65% | 0.5%
32 | O=C(CC1C(=O)Nc2ccccc2S1=O)Nc1cccc(Cl)c1 (stereo not given) | -32.2% | -31.1% | -4.5% | 18.2% | 10.1% | -25.2%
33 | COc1ccc(C(c2cc3c(cc2O)OCO3)N2CCCCC2)c(OC)c1 (stereo not given) | -31.2% | -13.1% | -12.2% | -22.4% | -2.15% | -6.95%
34 | Cc1nc(Cc2ccc(O)c(O)c2)c(C)o1 | 6.7% | 13.9% | 3.95% | -17.2% | -18% | 8.2%
35 | CC1(Br)CP(=O)(c2ccccc2)CC1Br (stereo not given) | -9.2% | -11.9% | 9.5% | -24.4% | 21.1% | -6%
36 | O=C(O)C1CCCCCC1 | 7.45% | 0.65% | 1.8% | -2.55% | 8.65% | 2%
37 | CN(C)CCC(C(=O)C(C)(C)C)c1ccccn1 (stereo not given) | -7.2% | -9.2% | -5.65% | -19.4% | -16.9% | -0.6%
38 | CCC(C)CCC/C=C/CC(=O)NC(CC(=O)O)C(=O)NC(C(=O)NC(CC(=O)O)C(=O)NCC(=O)NC(CC(=O)O)C(=O)NCC(=O)NC(C(=O)NC(C(=O)N1CCCC1C(=O)NC(C)C1NC(=O)C2CCCCN2C1=O)C(C)C)C(C)N)C(C)C(=O)O (stereo not drawn) (X10-D[ξAsp(βξ-Me)]DGDG[ξAbu(3ξ-NH2)]VP-X11; configuration not given here) | -38.3% | -42.5% | -56.2% | -67.4% | -29.5% | -25.9%
39 | CN1C/C(=C\c2ccc(C(=O)O)cc2)C(=O)/C(=C/c2ccc(C(=O)O)cc2)C1 | 33.3% | 5.35% | 28.1% | 20.9% | -5% | 19.7%
40 | C(#Cc1ccccc1)SC1=C(c2ccccc2)S/C(=C(\SC#Cc2ccccc2)c2ccccc2)S1 | 9.6% | 7.7% | -29.4% | 10.9% | -21.1% | -30.8%
